Experimental data taken from PubChem BioAssay.

Experiments:
[1] = test system: Human papillomavirus type 1a protein E7 (residues 44-93); experiment: small molecules binding HPV E7 44-93 – biochemical, small-molecule microarray, residues 44-93, 635 nm fluorescence, primary screen (AID 1108); settings: fluorescence 635 nm, higher = more signal;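 further: E7 fragment applied at 1 µg/mL in TBST for 1 h at 4 C; score combines spot fluorescence with its signal to noise ratio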
[2] = hepatitis C replication reporter changes, two-sided – Huh7 cells, luciferase reporter, HCV replication inhibitor project, primary screen (AID 1109); settings: Huh7 HCV replicon luciferase reporter, 48 h; higher = more signal;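 further: huh7 hepatoma cells harbouring a luciferase neomycin HCV replicon reporter; luciferase luminescence as measure of HCV replicon replication; test concentration not given here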
[3] = target: Left-right determination factor 2 (Homo sapiens) (UniProt O00292); experiment: small molecules binding LEFTY2 protein – biochemical, small-molecule microarray, 635 nm fluorescence scan, primary screen (AID 1110); settings: higher = more signal
[4] = target: Calmodulin-1 (Homo sapiens) (UniProt P0DP23); experiment: small molecules binding calmodulin-1 with EGTA – biochemical, small-molecule microarray, Cy5-labelled CALM1, profiling panel (AID 1111); settings: Cy5-CALM1 binding fluorescence, higher = more signal;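 further: labelled calmodulin applied in Tris saline Tween buffer holding calcium plus EGTA and DTT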
[5] = target: Calmodulin-1 (Homo sapiens) (UniProt P0DP23); experiment: small molecules binding Ca-loaded calmodulin-1 – biochemical, small-molecule microarray, Cy5-labelled CALM1, plus calcium, artefact control for SMM control-protein annotation, profiling panel (AID 1112); settings: Cy5-CALM1 binding fluorescence, higher = more signal;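 further: score merges spot fluorescence with signal to noise from triplicate slides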
[6] = probe aWnt5a binding to arrayed compounds – biochemical, biotinylated probe, 635/667 nm fluorescence, primary screen (AID 1113); settings: small-molecule microarray, higher = more signal;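 further: score merges 667 nm fluorescence intensity with signal-to-noise per printed feature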
[7] = probe aShh binding to arrayed compounds – biochemical, biotinylated probe, 635/667 nm fluorescence, primary screen (AID 1114); settings: small-molecule microarray, higher = more signal;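 further: probe is biotin-labelled aShh protein from a stem cell growth factor screen; measures binding of labelled protein to compounds printed on the slide; score merges feature fluorescence at 667 nm with signal-to-noise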
[8] = probe aNog binding to arrayed compounds – biochemical, biotinylated probe, 635/667 nm fluorescence, primary screen (AID 1115); settings: small-molecule microarray, higher = more signal;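 further: probe is biotinylated aNog protein used at 0.15 µg/mL for 1 h at 4 C; z-score combines 667 nm fluorescence of each spot with its signal to noise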
[9] = target: Torsin-1A-interacting protein 1 (Homo sapiens) (UniProt Q5JTV8); experiment: compound microarray binding of lysate hLAP1 – cell lysate, small-molecule microarray, COS7 lysate, 635/667 nm fluorescence, primary screen (AID 1116); settings: 635 nm fluorescence, higher = more signal
[10] = target: Alpha-bungarotoxin (Bungarus multicinctus) (UniProt P60615); experiment: compounds binding labelled alpha-BTX control protein – biochemical, small-molecule microarray, Alexa647 label, 635/667 nm fluorescence, artefact control for SMM control protein annotation, profiling panel (AID 1117); settings: alpha-BTX-A647 binding fluorescence, higher = more signal
Chain of Alpha-bungarotoxin (Bungarus multicinctus) (P60615 whole entry, looked up): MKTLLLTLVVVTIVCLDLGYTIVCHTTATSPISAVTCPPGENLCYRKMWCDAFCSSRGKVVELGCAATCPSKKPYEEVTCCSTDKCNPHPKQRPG

Chain of Left-right determination factor 2 (Homo sapiens) (O00292 whole entry, looked up): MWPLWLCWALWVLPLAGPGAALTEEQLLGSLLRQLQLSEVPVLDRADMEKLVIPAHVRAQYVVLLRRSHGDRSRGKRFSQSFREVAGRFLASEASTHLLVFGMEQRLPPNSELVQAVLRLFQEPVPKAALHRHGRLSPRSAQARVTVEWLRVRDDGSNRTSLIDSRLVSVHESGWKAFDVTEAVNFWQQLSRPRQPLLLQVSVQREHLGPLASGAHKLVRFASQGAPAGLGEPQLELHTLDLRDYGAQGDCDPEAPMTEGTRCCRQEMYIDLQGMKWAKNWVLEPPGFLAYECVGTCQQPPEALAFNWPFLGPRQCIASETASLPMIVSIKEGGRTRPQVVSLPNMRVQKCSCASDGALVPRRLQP
Chain of Torsin-1A-interacting protein 1 (Homo sapiens) (Q5JTV8 whole entry, looked up): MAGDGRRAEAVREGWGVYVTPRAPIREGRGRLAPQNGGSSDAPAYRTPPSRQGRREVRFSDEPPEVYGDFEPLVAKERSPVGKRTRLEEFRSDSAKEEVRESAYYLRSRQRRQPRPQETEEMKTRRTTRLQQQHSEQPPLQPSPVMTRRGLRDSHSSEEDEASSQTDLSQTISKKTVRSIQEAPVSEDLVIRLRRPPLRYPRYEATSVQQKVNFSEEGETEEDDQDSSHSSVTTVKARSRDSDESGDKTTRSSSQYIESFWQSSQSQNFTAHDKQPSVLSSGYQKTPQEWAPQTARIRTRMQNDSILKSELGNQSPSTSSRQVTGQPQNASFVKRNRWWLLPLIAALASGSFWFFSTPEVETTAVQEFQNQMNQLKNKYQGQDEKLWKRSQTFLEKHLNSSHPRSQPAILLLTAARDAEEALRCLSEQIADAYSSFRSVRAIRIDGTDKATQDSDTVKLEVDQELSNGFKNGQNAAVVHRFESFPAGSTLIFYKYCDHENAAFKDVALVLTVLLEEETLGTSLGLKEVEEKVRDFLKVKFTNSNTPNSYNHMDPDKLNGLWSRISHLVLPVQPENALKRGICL

Row | Compound | composite z-score [1] | z-score [2] | composite z-score [3] | composite z-score [4] | composite z-score [5] | composite z-score [6] | composite z-score [7] | composite z-score [8] | composite z-score [9] | composite z-score [10]
1 | COc1cc2c(cc1O)C(C1CC1)N(Cc1ccc([N+](=O)[O-])o1)CC2 (stereo not given) | 1.29 | -0.498 | -0.423 | 1.82 | 1.21 | -0.0924 | -0.291 | 1.73 | 1.04 | 0.42
2 | C=C(COC)C(=O)CC[C@@H](OC(=O)c1cccnc1)c1cccc(OCCO)c1 | 0.743 | -1.64 | -0.116 | -0.725 | -0.89 | -0.0731 | 0.0121 | 1.09 | 0.295 | -0.101
3 | C=CCC(OC(C)=O)[C@@H]1[C@@H](N(Cc2cccc3ccccc23)C(=O)c2ccc(C)cc2)c2cc(OCCCO)ccc2N1C(=O)c1ccc2ccccc2n1 (stereo not given in full) | -0.139 | -0.614 | -0.0457 | -0.388 | -0.195 | -0.147 | -0.341 | -0.555 | 0.482 | 1.46
4 | CN(C)C(=O)[C@]1(Cc2ccccc2)N=C(c2ccc(OCCCO)cc2)O[C@@H]1c1ccccc1 | 1.49 | -1.88 | -0.0054 | 1.25 | 0.529 | 0.0317 | -0.214 | 1.43 | 1.8 | 0.917
5 | CC(C)C[C@@H]1NC(=O)[C@H]2C[C@@H](C(=O)NCCCCCCNC(=O)CS)[C@@H](c3ccc(O)cc3)N2C1=O | 1.4 | -1.13 | 0.719 | 1.56 | 0.858 | -0.0718 | -0.0362 | -0.164 | 1.47 | -0.827
6 | COC(=O)[C@@]1(Cc2ccccc2)[C@H]2c3cc(C(=O)N4CCCC4)n(Cc4ccc(C(F)(F)F)nc4)c3C[C@H]2CN1C(=O)c1ccccc1 | 1.46 | -2.59 | -0.208 | 1.96 | 0.836 | 0.288 | 1.36 | 1.48 | 0.658 | 1.56
7 | COCCOC(=O)N1C(=O)[C@@]2(c3cc(C#CCC(C(=O)OC)C(=O)OC)ccc31)[C@H](c1ccc(OCCO)cc1)N1[C@H](c3ccccc3)[C@H](c3ccccc3)OC(=O)[C@H]1[C@@H]2C(=O)N1CCCCCCC1 | 1.21 | -0.735 | 1.13 | 2.57 | 1.53 | 0.816 | 2.6 | 3.08 | 3.22 | 2.32
8 | C[N+](C)(C)CCCCCCNC(=O)[C@@H]1C[C@@H]2C(=O)N[C@@H](Cc3ccccc3)C(=O)N2[C@@H]1c1ccc(O)cc1 | 1.32 | 0.389 | 1.27 | -0.193 | -0.927 | -0.0236 | -0.156 | 0.0498 | 1.41 | 1.54
9 | COc1ccccc1CN1C(=O)c2ccccc2[C@@H](C(=O)NCCCN(C)C)[C@@H]1c1ccc(CO)cc1 | -1.09 | -1.98 | 0.155 | -0.388 | -0.298 | -0.0529 | -0.0263 | -0.337 | 0.55 | 0.256
10 | O=C1OCCC=C[C@H]2OC34C=CCN(c5ccc(Cl)cc5)C(=O)[C@H]3N(CCO)C(=O)[C@@H]4C12 (stereo not given in full) | -0.646 | 0.318 | -1.34 | -0.585 | -0.1 | -0.239 | -0.262 | -0.274 | -0.855 | -0.957
11 | O=C1C2C=CC(C(O)c3ccc([N+](=O)[O-])cc3)N(Nc3ccccc3)C2C(=O)N1c1ccccc1 (stereo not given) | 0.342 | 0.649 | -0.0424 | 0.0871 | -0.447 | -0.0512 | 0.284 | -0.175 | -0.175 | -0.0428
12 | COc1ccc(CCNC(=O)[C@@]2(Sc3ccc(C)cc3)CC(=O)N(Cc3cc(C(F)(F)F)cc(C(F)(F)F)c3)[C@@H]2c2ccc(CO)cc2)cc1 | -1.13 | -0.146 | -2.47 | -0.615 | -0.0998 | -0.124 | -0.117 | -0.54 | -0.282 | 1.24
13 | COC(=O)[C@]1(CO)N=C(c2ccc(OCCCO)cc2)O[C@@H]1c1ccccc1CN=[N+]=[N-] | -0.0942 | 0.606 | -0.266 | -0.738 | -0.0036 | -0.145 | 0.0611 | -0.0007 | 0.751 | -0.0756
